Results from PubChem BioAssay (NCATS).
Inconclusive results are not listed. Active and inactive are the calls of the source. Calls follow the shape of the dose curve; as a rule, active = well fitted curve in the direction sought with a large enough effect; inconclusive = small, poorly fitted or top-dose-only effect, or another doubt; inactive = no such curve, though single readings can be large; an effect the other way counts as inactive or inconclusive.

How the values were obtained:
[1] = qHTS of pediatric cancer cell lines to identify multiple opportunities for drug repurposing: Primary screen for A673 cells (AID 1347092); also: nearly all actives have a fitted effect of over 45% in size; also: potency is read from the fitted curve at half-maximal effect
Summary of the method: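 Luminescence from CellTiter-Glo, taken after 15 min at room temperature, served as the proxy for metabolically active cells following 48 h treatment. Both potency and efficacy were taken from curves fitted to the titration data.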

[2] = qHTS of pediatric cancer cell lines to identify multiple opportunities for drug repurposing: Primary screen for SK-N-MC cells (AID 1347093); also: potency is read from the fitted curve at half-maximal effect
Summary of the method: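 Metabolically active cells were quantified by ATP-dependent luminescence (CellTiter-Glo, 15 min at room temperature) following 48 h treatment. Cells had been plated at 500-1,000 per well and settled for 5 h beforehand.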

[3] = qHTS of pediatric cancer cell lines to identify multiple opportunities for drug repurposing: Primary screen for BT-37 cells (AID 1347094); also: potency is read from the fitted curve at half-maximal effect
Summary of the method: (§1)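 Phenotypic viability qHTS, 48 h compound exposure, CellTiter-Glo luminescence read-out; multi-concentration dosing so that potency and efficacy derive directly from the primary screen's curves.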

[4] = qHTS of pediatric cancer cell lines to identify multiple opportunities for drug repurposing: Primary screen for NB-EBc1 cells (AID 1347095); also: potency is read from the fitted curve at half-maximal effect
Summary of the method: as §1

[5] = qHTS of pediatric cancer cell lines to identify multiple opportunities for drug repurposing: Primary screen for U-2 OS cells (AID 1347096); also: nearly all actives have a fitted effect of over 50% in size; also: potency is read from the fitted curve at half-maximal effect
Summary of the method: (§2)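 Viability after 48 h compound treatment at 37C, 500-1,000 cells/well, read as ATP luminescence with CellTiter-Glo. Primary screens used 11-point (MIPE, 0.78 nM-46 µM) or 8-point (NPC, 0.59 nM-46 µM) final concentrations; follow-up screens used 11-point dilutions.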

[6] = qHTS of pediatric cancer cell lines to identify multiple opportunities for drug repurposing: Primary screen for Saos-2 cells (AID 1347097); also: nearly all actives have a fitted effect of over 40% in size; also: potency is read from the fitted curve at half-maximal effect
Summary of the method: as §1

[7] = qHTS of pediatric cancer cell lines to identify multiple opportunities for drug repurposing: Primary screen for SK-N-SH cells (AID 1347098); also: nearly all actives have a fitted effect of over 65% in size; also: potency is read from the fitted curve at half-maximal effect
Summary of the method: (§3)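 Cells (500-1,000/well) rested 5 h, then received compounds for 48 h; metabolically active cells were measured by CellTiter-Glo luminescence. Final concentrations spanned up to 46 µM (MIPE, 11-point) or 0.59 nM-46 µM (NPC, 8-point) in primary screens, 11-point in follow-ups.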

[8] = qHTS of pediatric cancer cell lines to identify multiple opportunities for drug repurposing: Primary screen for NB1643 cells (AID 1347099); also: nearly all actives have a fitted effect of over 50% in size; also: potency is read from the fitted curve at half-maximal effect
Summary of the method: as §1

[9] = qHTS of pediatric cancer cell lines to identify multiple opportunities for drug repurposing: Primary screen for LAN-5 cells (AID 1347100); also: potency is read from the fitted curve at half-maximal effect
Summary of the method: as §2

[10] = qHTS of pediatric cancer cell lines to identify multiple opportunities for drug repurposing: Primary screen for BT-12 cells (AID 1347101); also: nearly all actives have a fitted effect of over 25% in size; also: potency is read from the fitted curve at half-maximal effect
Summary of the method: as §3

[11] = qHTS of pediatric cancer cell lines to identify multiple opportunities for drug repurposing: Primary screen for Rh18 cells (AID 1347102); also: nearly all actives have a fitted effect of over 65% in size; also: potency is read from the fitted curve at half-maximal effect
Summary of the method: as §2

[12] = qHTS of pediatric cancer cell lines to identify multiple opportunities for drug repurposing: Primary screen for OHS-50 cells (AID 1347103); also: nearly all actives have a fitted effect of over 40% in size
Summary of the method: as §3

[13] = qHTS of pediatric cancer cell lines to identify multiple opportunities for drug repurposing: Primary screen for RD cells (AID 1347104); also: nearly all actives have a fitted effect of over 55% in size; also: potency is read from the fitted curve at half-maximal effect
Summary of the method: as §1

[14] = qHTS of pediatric cancer cell lines to identify multiple opportunities for drug repurposing: Primary screen for MG 63 (6-TG R) cells (AID 1347105); also: nearly all actives have a fitted effect of over 50% in size; also: potency is read from the fitted curve at half-maximal effect
Summary of the method: as §1

[15] = qHTS of pediatric cancer cell lines to identify multiple opportunities for drug repurposing: Primary screen for control Hh wild type fibroblast cells (AID 1347106);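 also: series mostly up to about 46 µM; a drop in luminescence marks cytotoxicity and a rise apparent proliferation; nearly all actives have a fitted effect of over 55% in size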
Summary of the method: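 Cells (500-1,000/well) in growth media were settled 5 h at 37 degrees C, then given compounds for 48 h. Viability was read as CellTiter-Glo luminescence. Primary runs used MIPE at 11 points (0.78 nM-46 µM) and NPC at 8 points (0.59 nM-46 µM); follow-ups used 11 points.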

[16] = qHTS of pediatric cancer cell lines to identify multiple opportunities for drug repurposing: Primary screen for Rh30 cells (AID 1347107); also: series mostly up to about 46 µM; nearly all actives have a fitted effect of over 75% in size
Summary of the method: as §2

[17] = qHTS of pediatric cancer cell lines to identify multiple opportunities for drug repurposing: Primary screen for Rh41 cells (AID 1347108);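 also: series mostly up to about 46 µM; luminescence drop marks cytotoxic hits; nearly all actives have a fitted effect of over 70% in size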
Summary of the method: as §1

[18] = qHTS of pediatric cancer cell lines to identify multiple opportunities for drug repurposing: Confirmatory screen for NB1643 cells (AID 1347109); also: nearly all actives have a fitted effect of over 45% in size; also: potency is read from the fitted curve at half-maximal effect
Summary of the method: as §2

[19] = qHTS of pediatric cancer cell lines to identify multiple opportunities for drug repurposing: Confirmatory screen for SK-N-MC cells (AID 1347111);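 also: cells exposed to compound for 48 h before the readout; nearly all actives have a fitted effect of over 70% in size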; also: potency is read from the fitted curve at half-maximal effect
Summary of the method: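 SK-N-MC cells at 500-1,000 cells/well in growth media were pre-incubated 5 h, then exposed to compounds at 11-point dilutions for 48 h at 37 degrees C, 5% CO2. Viability was read as CellTiter-Glo luminescence.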

[20] = qHTS of pediatric cancer cell lines to identify multiple opportunities for drug repurposing: Confirmatory screen for A673 cells (AID 1347110); also: nearly all actives have a fitted effect of over 65% in size; also: potency is read from the fitted curve at half-maximal effect
Summary of the method: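 qHTS titration format: primary MIPE 0.78 nM-46 µM (11 pts), NPC 0.59 nM-46 µM; confirmation 11 pts. 48 h, CTG luminescence.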

Measured: Potency

CCC(C(=O)OCCN(CC)CC)c1ccccc1 (stereo unspecified)
active: [2] 23.7 µM | [19] 13.1 µM
inactive: [1] | [3] | [4] | [5] | [6] | [7] | [8] | [9] | [10] | [11] | [12] | [13] | [14] | [15] | [16] | [17] | [18]

CC(O)C(=O)O (stereo unspecified)
inactive: [1] | [2] | [3] | [4] | [5] | [6] | [7] | [8] | [9] | [10] | [11] | [12] | [13] | [14] | [16] | [17]

CC(C)(C)NC(=O)[C@@H]1CN(Cc2cccnc2)CCN1C[C@@H](O)C[C@@H](Cc1ccccc1)C(=O)N[C@H]1c2ccccc2C[C@H]1O
inactive: [1] | [2] | [3] | [4] | [5] | [6] | [7] | [8] | [9] | [10] | [11] | [13] | [16] | [17]

C[C@@H]1C[C@H]2[C@@H]3CCC4=CC(=O)C=C[C@]4(C)[C@@]3(F)[C@@H](O)C[C@]2(C)[C@H]1C(=O)CO
inactive: [1] | [2] | [3] | [4] | [5] | [6] | [7] | [8] | [9] | [10] | [11] | [13] | [14] | [16] | [17] | [18] | [20]

CCCN1CCCC[C@H]1C(=O)Nc1c(C)cccc1C
inactive: [1] | [2] | [3] | [4] | [5] | [6] | [7] | [8] | [9] | [10] | [11] | [13] | [14] | [15] | [16] | [17]

Nc1ccc(C(=O)O)cc1
inactive: [1] | [2] | [3] | [4] | [5] | [6] | [7] | [8] | [9] | [10] | [11] | [12] | [13] | [15] | [16] | [17]

CN1CCC[C@@H]1c1cccnc1
inactive: [1] | [2] | [3] | [4] | [5] | [6] | [7] | [8] | [9] | [10] | [11] | [13] | [14] | [16] | [17]

CC(C)n1nc(-c2cc3cc(O)ccc3[nH]2)c2c(N)ncnc21
active: [1] 10.6 µM | [2] 0.299 µM | [3] 1.1 µM | [4] 944 nM | [5] 13.3 µM | [6] 4.22 µM | [7] 12.2 µM | [8] 21.1 µM | [9] 8.41 µM | [10] 1.23 µM | [11] 6.68 µM | [13] 8.41 µM | [14] 1.68 µM

CC(=O)OCC(=O)[C@@]1(O)[C@H](C)C[C@H]2[C@@H]3CCC4=CC(=O)C=C[C@]4(C)[C@@]3(F)[C@@H](O)C[C@@]21C
active: [18] 20.8 µM | [20] 9.27 µM | [19] 29.3 µM
inactive: [1] | [2] | [3] | [4] | [5] | [6] | [7] | [8] | [9] | [10] | [11] | [13] | [14] | [16] | [17]

CCOC(=O)OC(C)OC1=C(C(=O)Nc2ccccn2)N(C)S(=O)(=O)c2ccccc21 (stereo unspecified)
inactive: [1] | [2] | [3] | [4] | [5] | [6] | [7] | [8] | [9] | [10] | [11] | [12] | [13] | [14] | [16] | [17]

O=C(O)CNC(=O)c1ccccc1
inactive: [1] | [2] | [3] | [4] | [5] | [6] | [7] | [8] | [9] | [10] | [11] | [13] | [14] | [15] | [16] | [17]

OC(CCN1CCCCC1)(c1ccccc1)c1ccccc1
inactive: [1] | [2] | [3] | [4] | [5] | [6] | [7] | [8] | [9] | [10] | [11] | [13] | [14] | [15] | [16] | [17]

CC(=O)OCC(=O)[C@@]1(O)CC[C@H]2[C@@H]3CCC4=CC(=O)C=C[C@]4(C)[C@H]3[C@@H](O)C[C@@]21C
inactive: [1] | [2] | [3] | [4] | [5] | [6] | [7] | [8] | [9] | [10] | [11] | [13] | [14] | [15] | [16] | [17] | [18] | [20] | [19]
